Counter-ions that a name gives are not always drawn.
Key:
[1] = test system: E18 rat cortical neuron-glia co-culture; experiment: fiber score / MBP score (myelination specific beyond OL differentiation) (ratio); higher = more myelination-specific MBP alignment; conditions: treatment time: 8 days (DIV5-DIV13)
How it was run: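 Reported values are fiber score (continuous MBP fiber length per Olig2+ nucleus) divided by MBP score (thresholded MBP area × intensity per Olig2+ nucleus). They come from primary E18 rat cortical co-cultures treated with library compounds at 1 or 5 µM in myelination medium from DIV5 to DIV13, then fixed in 4 % paraformaldehyde, immunostained for MBP and Olig2 with DAPI, and analysed over four 10X fields per well in duplicate wells.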

[2] = test system: E18 rat cortical neuron-glia co-culture; experiment: myelination (MBP fiber length per Olig2+ nucleus), % of 1 µM DAPT response (DMSO = 0) (% of DAPT); higher = more myelination, active = 50 or more; conditions: treatment time: 8 days (DIV5-DIV13)
How it was run: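 Rat cortical co-cultures from E18 tissue were dissociated with papain and plated at 20,000 cells/well on 96-well plates coated with poly-d-lysine/laminin. From DIV5 to DIV13, library compounds were added at 1 or 5 µM in myelination medium. After fixation in 4 % paraformaldehyde, cultures were immunostained for MBP and Olig2 and counterstained with DAPI, and four 10X fields were analysed in each of duplicate wells. The myelination value is the length of continuous straight MBP fibers per Olig2+ nucleus, normalised so that 0.1 % DMSO is 0 and a 1 µM positive control is 100.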

| SMILES | fiber score / MBP score ([1]; 1 µM) | fiber score / MBP score ([1]; 5 µM) | myelination ([2]; 1 µM) | myelination ([2]; 5 µM) |
| --- | --- | --- | --- | --- |
| COc1ccc(CCN(C)CCCC(C#N)(c2ccc(OC)c(OC)c2)C(C)C)cc1OC (stereo not drawn) [Verapamil] | 0.856 | 0.533 | -27.2 (inactive) | -53.6 (inactive) |
| CS(=O)(=O)c1ccc(-c2cc(Br)sc2-c2ccc(F)cc2)cc1 | 0.92 |  | 8.65 (inactive) |  |
| Cc1cccc(C)c1NC(=O)C(C)N (stereo not drawn) [Tocainide] | 0.776 |  | -15 (inactive) |  |
| OCCN1C[C@H](O)[C@@H](O)[C@H](O)[C@H]1CO [Miglitol] | 0.881 | 0.788 | -7.81 (inactive) | -16.8 (inactive) |
| CN(C)CCOc1ccc(/C(=C(/CCCl)c2ccccc2)c2ccccc2)cc1 [Toremifene] | 0.889 |  | 3.19 (inactive) |  |
| CC[C@@H]1C(=O)OC[C@@H]1Cc1cncn1C [Pilocarpine] | 0.814 | 0.782 | -24.8 (inactive) | -11.2 (inactive) |
| COC1=CC(=O)C[C@@H](C)[C@]12Oc1c(Cl)c(OC)cc(OC)c1C2=O [Griseofulvin] | 0.759 | 0.92 | -17.8 (inactive) | 21.8 (inactive) |
| CC(=O)OCC(=O)[C@@]12OC3(CCCC3)O[C@@H]1C[C@H]1[C@@H]3CCC4=CC(=O)C=C[C@]4(C)[C@@]3(F)[C@@H](O)C[C@@]12C [Amcinonide] | 0.868 | 0.784 | -11.8 (inactive) | -42.6 (inactive) |
| C=C(CC)C(=O)c1ccc(OCC(=O)O)c(Cl)c1Cl [Ethacrynic Acid] | 2.03 |  | 32.2 (inactive) |  |
| CC=CC(=O)N(CC)c1ccccc1C [Crotamiton] | 0.609 |  | -16.8 (inactive) |  |
| OC(Cn1cncn1)(Cn1cncn1)c1ccc(F)cc1F [Fluconazole] | 0.906 | 0.784 | 5.01 (inactive) | -19.9 (inactive) |
| CCC1(c2ccccc2)C(=O)NCNC1=O [Primidone] | 0.952 | 1.03 | 3.26 (inactive) | -3.74 (inactive) |
| COCC1=C(C(=O)OC(C)OC(=O)OC(C)C)N2C(=O)[C@@H](NC(=O)/C(=N\OC)c3csc(N)n3)[C@H]2SC1 (stereo partly drawn) [Cefpodoxime proxetil] | 0.721 | 0.866 | -20.2 (inactive) | -4.97 (inactive) |
| CN(CCCN1c2ccccc2CCc2ccccc21)CC(=O)c1ccc(Cl)cc1 [Lofepramine] | 0.564 |  | -18.3 (inactive) |  |
| COC1=C(OC)C(=O)C(CCCCCCCCCCO)=C(C)C1=O [Idebenone] | 0.848 |  | -12.8 (inactive) |  |
| C[C@]12CCC(=O)C=C1CC[C@@H]1[C@@H]2[C@@H](O)C[C@@]2(C)[C@H]1CC[C@]2(O)C(=O)COC(=O)CCC(=O)O [Cortisol succinate] | 0.943 | 1.41 | 0.996 (inactive) | 17.9 (inactive) |
| CN1[C@@H]2CC[C@H]1C[C@@H](OC(=O)c1c[nH]c3ccccc13)C2 [Tropisetron] | 0.706 | 0.562 | -47.4 (inactive) | -53.9 (inactive) |
| CC1(C)C[C@@H]1C(=O)N/C(=C\CCCCSC[C@H](N)C(=O)O)C(=O)O [Cilastatin] | 0.833 | 0.756 | -11.5 (inactive) | -15.2 (inactive) |
| O=C1CC2(CCCC2)CC(=O)N1CCCCN1CCN(c2ncccn2)CC1 [Buspirone] | 0.713 | 0.313 | -14.9 (inactive) | -34 (inactive) |

| SMILES | fiber score / MBP score ([1]; 1 µM) | fiber score / MBP score ([1]; 5 µM) | myelination ([2]; 1 µM) | myelination ([2]; 5 µM) |
| --- | --- | --- | --- | --- |
| CN(C)CCC=C1c2ccccc2CCc2ccccc21 [Amitriptyline] | 0.785 | 1.22 | -0.648 (inactive) | 30.2 (inactive) |
| O=c1[nH]cc(F)c(=O)[nH]1 [5-Fluorouracil] | 1.24 |  | 174 |  |
| CCn1cc(C(=O)O)c(=O)c2cc(F)c(N3CCNCC3)cc21 [Norfloxacin] | 0.701 | 0.729 | -19.9 (inactive) | -11.1 (inactive) |
| CC(C)(C)C(O)/C=C/c1ccc2c(c1)OCO2 (stereo not drawn) [Stiripentol] | 0.738 | 0.84 | -11.3 (inactive) | -6.09 (inactive) |
| CCc1c2c(nc3ccc(OC(=O)N4CCC(N5CCCCC5)CC4)cc13)-c1cc3c(c(=O)n1C2)COC(=O)[C@]3(O)CC [Irinotecan] | 2.03 |  | 255 (active) |  |
| c1ccc2[nH]c(-c3cscn3)nc2c1 [Thiabendazole] | 1.05 | 0.885 | 0.461 (inactive) | -0.348 (inactive) |
| Cc1cnc(NC(=O)C2=C(O)c3ccccc3S(=O)(=O)N2C)s1 [Meloxicam] | 0.958 | 1 | -0.993 (inactive) | 3.06 (inactive) |
| O=C(O)/C=C/c1ccc(Cn2ccnc2)cc1 [Ozagrel] | 0.768 | 1.11 | -6.75 (inactive) | -0.768 (inactive) |
| COc1ccc2[nH]c([S@@+]([O-])Cc3ncc(C)c(OC)c3C)nc2c1 [Esomeprazole] | 0.799 | 0.979 | -10.5 (inactive) | 4.81 (inactive) |
| CC1=C(C/C=C(\C)CCC[C@H](C)CCC[C@H](C)CCCC(C)C)C(=O)c2ccccc2C1=O [Phylloquinone] | 0.894 | 0.723 | -4.4 (inactive) | -10.2 (inactive) |
| CN(C)CCCSc1ccccc1NC(=O)/C=C/c1ccccc1 [Cinanserin] | 0.858 | 0.995 | -5.83 (inactive) | 9.08 (inactive) |
| CC1=Nc2ccc(Cl)cc2S(=O)(=O)N1 [Diazoxide] | 1.25 | 0.573 | 5.81 (inactive) | -18.4 (inactive) |
| C[C@]12CC[C@@H]3c4ccc(OS(=O)(=O)O)cc4CC[C@H]3[C@@H]1CCC2=O [Estrone sulfate] | 1.04 | 1.16 | 3.23 (inactive) | 5.79 (inactive) |
| CCCCc1nc(Cl)c(CO)n1Cc1ccc(-c2ccccc2-c2nnn[nH]2)cc1 [Losartan] | 0.8 |  | -14.1 (inactive) |  |
| Clc1ccc(COC(Cn2ccnc2)c2ccc(Cl)cc2Cl)c(Cl)c1 (stereo not drawn) [Miconazole] | 0.482 |  | -12.3 (inactive) |  |
| COC(=O)Nc1nc2cc(C(=O)c3ccc(F)cc3)ccc2[nH]1 [Flubendazole] | 0.494 |  | -24 (inactive) |  |
| CN1CCN(C2=Nc3cc(Cl)ccc3Nc3ccccc32)CC1 [Clozapine] | 0.395 |  | -14.8 (inactive) |  |
| CCN(CC)CCOc1ccc(C(=C(Cl)c2ccccc2)c2ccccc2)cc1 [Clomiphene] | 0.64 |  | -33.9 (inactive) |  |
| Cc1cccc(CN2CCN(C(c3ccccc3)c3ccc(Cl)cc3)CC2)c1 (stereo not drawn) [Meclizine] | 0.439 |  | -29.8 (inactive) | < -51.3 (inactive) |

| SMILES | fiber score / MBP score ([1]; 1 µM) | fiber score / MBP score ([1]; 5 µM) | myelination ([2]; 1 µM) | myelination ([2]; 5 µM) |
| --- | --- | --- | --- | --- |
| CC(C)c1ccc2c(c1)c(SC(C)(C)C)c(CC(C)(C)C(=O)O)n2Cc1ccc(Cl)cc1 | 1.1 |  | -5.83 (inactive) | < -35.1 (inactive) |
| CNCCC(Oc1ccc(C(F)(F)F)cc1)c1ccccc1 (stereo not drawn) [Fluoxetine hydrochloride] | 0.807 |  | -1.16 (inactive) |  |
| COc1cccc2c1C(=O)c1c(O)c3c(c(O)c1C2=O)C[C@@](O)(C(=O)CO)C[C@@H]3O[C@H]1C[C@H](N)[C@H](O)[C@H](C)O1 [Doxorubicin] |  |  |  | < -69.3 (inactive) |
| O=C1CCc2ccc(OCCCCN3CCN(c4cccc(Cl)c4Cl)CC3)cc2N1 [Aripiprazole] | 0.301 |  | -54.9 (inactive) |  |
| COc1cccc2c1C(=O)c1c(O)c3c(c(O)c1C2=O)C[C@@](O)(C(=O)CO)C[C@@H]3O[C@H]1C[C@H](N)[C@H](O)[C@H](C)O1 [Adriamycin] |  |  | < -51.2 (inactive) |  |
| CC[C@H]1OC(=O)[C@H](C)[C@@H](O[C@H]2C[C@@](C)(OC)[C@@H](O)[C@H](C)O2)[C@H](C)[C@@H](O[C@@H]2O[C@H](C)C[C@H](N(C)C)[C@H]2O)[C@](C)(O)C[C@@H](C)C(=O)[C@H](C)[C@@H](O)[C@]1(C)O [Erythromycin] | 0.767 |  | -11.1 (inactive) |  |
| Oc1c(Cl)cc(Cl)c2cccnc12 [Chloroxine] | 2.26 |  | -4.18 (inactive) |  |
| CC[C@H]1OC(=O)[C@H](C)C(=O)[C@H](C)[C@@H](O[C@@H]2O[C@H](C)C[C@H](N(C)C)[C@H]2O)[C@](C)(OC)C[C@@H](C)C(=O)[C@H](C)[C@H]2N(CCCCn3cnc(-c4cccnc4)c3)C(=O)O[C@]12C [Telithromycin] | 0.819 |  | -3.78 (inactive) |  |
| CC(C)(C)NC(=O)[C@@H]1C[C@@H]2CCCC[C@@H]2CN1C[C@@H](O)[C@H](Cc1ccccc1)NC(=O)[C@H](CC(N)=O)NC(=O)c1ccc2ccccc2n1 [Saquinavir] | 0.889 |  | 3.19 (inactive) | < -37.3 (inactive) |
| C[C@@H]1CN(CCCn2c3ccccc3c3ccccc32)C[C@H](C)N1 [Rimcazole] | 0.507 |  | -12.2 (inactive) | < -33.5 (inactive) |
| CCOC(=O)C1=C(COCCN)NC(C)=C(C(=O)OC)C1c1ccccc1Cl (stereo not drawn) [Amlodipine] | 0.613 |  | -4.57 (inactive) |  |
| CN1[C@@H]2CC[C@H]1C[C@@H](OC(c1ccccc1)c1ccccc1)C2 [Benzatropine] |  |  | < -84.9 (inactive) |  |
| Clc1ccc(COC(Cn2ccnc2)c2ccc(Cl)cc2Cl)cc1 (stereo not drawn) [Econazole] | 0.731 |  | 0.139 (inactive) |  |
| c1ccc(CC2=NCCN2)cc1 [Tolazoline] | 0.396 |  | -13.6 (inactive) |  |
| O=C(NCC1CCCCN1)c1cc(OCC(F)(F)F)ccc1OCC(F)(F)F (stereo not drawn) [Flecainide] |  |  |  | < -49.1 (inactive) |
| CC/C(=C(\c1ccccc1)c1ccc(OCCN(C)C)cc1)c1ccccc1 [Tamoxifen] | 0.507 |  | -18.7 (inactive) |  |
| COC(=O)C1=C(C)NC(C)=C(C(=O)OCC(C)C)C1c1ccccc1[N+](=O)[O-] (stereo not drawn) [Nisoldipine] | 0.773 |  | -11.1 (inactive) |  |
| Cc1c(C(=O)NN2CCCCC2)nn(-c2ccc(Cl)cc2Cl)c1-c1ccc(I)cc1 | 0.94 |  | 17.6 (inactive) |  |
